Screening data as filed in PubChem BioAssay.
The list is not random: actives were taken first. Their share in the collection is about 3.7%.
TIM10 inh: TIM10 yeast growth inhibition | S. cerevisiae TIM10 strain growth, BacTiter-Glo luminescence, 24 h | inhibition, % at 10 µM | hit rate 1.4% among 330,000 | AID 463195;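 active = inhibition of 40% or more at the single tested concentration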;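 also: wild-type TIM10 isogenic control strain grown at permissive 25 °C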
Rce1 inh: blocks yeast Ras-converting enzyme; Q03530; yeast membranes, quenched prenylated peptide cleavage fluorescence; calls only; hit rate 0.27% among 290,000; AID 2563;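 active = fall in fluorescence gain of 50% or more versus controls, with final raw signal at or below 3038400; inconclusive = same 50% fall but final raw signal above 3038400; inactive = fall in fluorescence gain under 50%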;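 also: plate controls were neutral control wells for no effect and wells lacking membranes for full effect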
Target sequence (Q03530 whole entry, looked up): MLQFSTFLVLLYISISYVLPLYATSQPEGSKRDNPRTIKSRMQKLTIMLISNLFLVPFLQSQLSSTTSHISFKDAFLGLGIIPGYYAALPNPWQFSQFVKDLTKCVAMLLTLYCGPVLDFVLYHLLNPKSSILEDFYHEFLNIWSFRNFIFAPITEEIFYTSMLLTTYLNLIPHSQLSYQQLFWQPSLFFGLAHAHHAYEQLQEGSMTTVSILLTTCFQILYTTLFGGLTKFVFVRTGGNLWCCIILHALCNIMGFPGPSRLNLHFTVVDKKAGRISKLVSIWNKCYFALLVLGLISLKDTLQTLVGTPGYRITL
tim23-1 inh: growth inhibitors of tim23-1 mutant yeast. S. cerevisiae tim23-1 growth, BacTiter-Glo luminescence, 24 h. inhibition, % at 20 µM. hit rate 1.3% among 330,000;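 active = growth inhibition of the mutant yeast at or above 50%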;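 also: temperature-sensitive mutant grown at 25 °C; plate controls were DMSO-treated mutant yeast for no effect and medium wells lacking yeast for full effect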
tim10-1 inh: tim10-1 yeast growth inhibition. S. cerevisiae tim10-1 ts strain growth, BacTiter-Glo, 24 h. inhibition, % at 20 µM. hit rate 2.2% among 330,000. AID 463190;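 active = inhibition of at least 40%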;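 also: mutant grown at 25 °C; 0% = DMSO wells with yeast and 100% = wells holding no yeast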
PfHsp90 yeast 2: inhibits growth of yeast expressing Plasmodium falciparum Hsp90 | S. cerevisiae expressing PfHsp90, BacTiter-Glo ATP, 48 h; yeast lacking PDR1 and PDR3 efflux regulators | inhibition, % at 9.4 µM | hit rate 0.32% among 310,000;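 active = every replicate shows inhibition above about 80%, whatever the replicate mean, limit read from the data; inconclusive = mean inhibition reaches the set limit but some replicate falls short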;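 also: 0% = DMSO neutral controls and 100% = 20 µM radicicol positive controls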
tim10 confirm: confirmation of TIM10 yeast growth inhibitors. inhibition, % at 10 µM. shares compounds with TIM10 inh. AID 463215. S. cerevisiae tim10 strain growth, BacTiter-Glo luminescence, 24 h. hit rate 63% among 4,600;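 active = inhibition of yeast growth at or above a set limit in either of two replicates at 10 µM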;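 also: this counterscreen used the strain with wild-type TIM10; 0% = yeast with DMSO and 100% = medium wells lacking yeast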
* = called active by the depositor; i = inactive; u = inconclusive; x = no result given.

SMILES | TIM10 inh | Rce1 inh | tim23-1 inh | tim10-1 inh | PfHsp90 yeast 2 | tim10 confirm
CCN(CC)c1ccc(-c2n[nH]c(=S)n2-c2ccccc2)cc1 | 41* | i | 32 | 21 | -19 | 27
CCN(CC)S(=O)(=O)c1ccc(NC(=O)C2COc3ccccc3O2)cc1 (stereo not given) | 40* | i | 36 | 39 | 0 | 35*
COc1cccc(NC(=O)CCN2C(=O)C3CC=CCC3C2=O)c1 (stereo not given) | 10 | i | 1 | -2 | -6 | x
Fc1ccc(/C=N/n2c(-c3cccs3)n[nH]c2=S)cc1 | 45* | i | 41 | 30 | 4 | 28
CCCCOC(=O)n1c(=S)oc2cc(Cl)ccc21 | 74* | i | -155 | -54 | -28 | -39
CCCCOC(=O)c1ccc(O)cc1 | -5 | i | 4 | 6 | -10 | x
COc1cccc(/C=N/NC(=O)CSc2ccccc2C)c1O | 43* | i | 39 | 8 | 7 | 53*
O=C(Cc1csc(Nc2nc(=S)[nH]c3ccccc23)n1)NCc1ccccc1Cl | 3 | i | 4 | 29 | -13 | x
Cc1cc(CN2CCCC(CO)(Cc3cccc(Cl)c3)C2)n[nH]1 (stereo not given) | -1 | i | 4 | 15 | 12 | x
CCC(C)Sc1ccc(-c2nc3cnccn3c2NC2CCCCC2)cc1 (stereo not given) | 16 | i | 25 | 22 | 12 | x
Cc1nc2c(ccc3nc(NC(=O)Cc4ccccc4)sc32)s1 | 42* | i | 37 | 38 | 6 | 45*
CN(C)CCCN(C(=O)c1ccc(C(=O)c2ccccc2)cc1)c1nc2cc3c(cc2s1)OCO3 | 40 | i | 22 | 27 | 6 | x
N/C(COc1ncn(-c2ccccc2)n1)=N\S(=O)(=O)c1ccc(Cl)cc1Cl | 25 | i | -1 | 32 | -1 | x
Cc1cccc(/C=N\NC(=O)c2ccccc2-n2cccc2)c1 | 31 | i | 38 | 32 | 2 | x
CC(=O)c1cc2c(cc1N/C(=N/S(=O)(=O)c1ccc(C)cc1)c1ccccc1)OCO2 | 43* | i | 30 | 26 | 25 | 2
O=C(COC(=O)C1CCN(c2ccc(C(F)(F)F)cn2)CC1)Nc1cccc(F)c1 | 16 | i | 36 | 38 | -26 | x
c1ccc(-n2nnnc2Sc2ncnc3sc4c(c23)CCCC4)cc1 | 44* | i | 22 | 34 | -8 | 23
CC1CC(C)CN(C(=O)CCCn2c(=S)[nH]c3ccccc3c2=O)C1 (stereo not given) | 43* | i | 42 | 29 | -31 | 19
Cc1cc(C)nc(N2CCC(C(=O)N3CCN(c4cc(Cl)ccc4C)CC3)CC2)n1 | 47* | i | 33 | 29 | -18 | 25
COc1cc(C(=O)Nc2cc(S(C)(=O)=O)ccc2Cl)ccc1OCC(=O)N1CCOCC1 | -2 | x | 0 | 3 | -7 | x
O=C(Oc1ccc(C(=S)N2CCOCC2)cc1)c1ccc([N+](=O)[O-])cc1[N+](=O)[O-] | 4 | i | 35 | 35 | -8 | x
COc1ccc(-c2cn3c(n2)CCC3)cc1 | 6 | i | -7 | 0 | -3 | x
O=C(Cn1cnc2ccccc2c1=O)NCCC(=O)Nc1ccc2c(c1)OCO2 | -13 | i | 2 | -6 | x | x
N/C(=N\OC(=O)c1cccc2ccccc12)c1ccccn1 | 55* | i | 49 | 22 | -16 | 55*
CC(C)CCNC(=O)c1sc2ccc(S(=O)(=O)N3CCCCC3)cc2c1N | 41* | i | 38 | 29 | -37 | 38*
SMILES | TIM10 inh | Rce1 inh | tim23-1 inh | tim10-1 inh | PfHsp90 yeast 2 | tim10 confirm
S=C(NCc1ccco1)Nc1ccc(Cl)c(Cl)c1 | 46* | i | 45 | 34 | -9 | 14
COc1ccc(C(=O)Oc2cc(C)c(CN3CCOCC3)cc2C)cc1OC | 25 | i | 39 | 35 | 18 | x
Cc1cc(N=Cc2c(O)n(-c3ccc4c(c3)OCO4)c(=O)c3ccccc23)ccn1 | 53* | i | 25 | 26 | 54 | 36*
CC(=O)c1cccc(CN(C)CC2CCCN(CCc3ccccc3C)C2)c1 (stereo not given) | -16 | i | -12 | 12 | 17 | x
COc1ccc(-c2ccc(OC)c([C@H]3[C@H]4C=CC[C@@H](C)[C@@H]4C(=O)N3Cc3ccccc3)c2)cc1OC | 11 | i | 32 | 25 | 20 | x
CCN1C(=O)/C(=C/c2ccc(C)s2)NC1=S | 41* | i | 30 | 36 | -1 | -18
COc1cccc(CN2CC(C(=O)NCc3cnn(C)c3)CCC2=O)c1 (stereo not given) | -2 | i | 2 | 0 | -10 | x
